Assay results published in PubChem BioAssay (NCI).
Compounds without any hit were thinned out: in the full panel of roughly 79,000, 15% have a hit. Activity calls are given as the source filed them. Cut-off read from the data, not from the text of the source: active = growth inhibition above about 70%; inactive = the rest.

Legend:
[1] = NCI Yeast Anticancer Drug Screen. Data for the mlh1 rad18 strain (AID 175); details: S. cerevisiae mlh1 rad18 strain growth inhibition, hits give high values
Outline: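 Steps: expose repair-defective yeast to compound; measure growth; express inhibition against vehicle-treated controls.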

[2] = NCI Yeast Anticancer Drug Screen. Data for the rad18 strain (AID 177); details: S. cerevisiae rad18 mutant growth inhibition, hits give high values
Outline: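 Measured value is growth inhibition of a yeast strain bearing a DNA repair alteration, referenced to vehicle-treated cells.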

[3] = NCI Yeast Anticancer Drug Screen. Data for the wt1 strain (AID 149);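 note: 0% = growth of vehicle-treated wt1 cultures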; details: S. cerevisiae wt1 strain (SPY 50644) growth inhibition, hits give high values
Outline: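 Using yeast strain wt1, compound-induced growth inhibition was determined against vehicle-treated cultures.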

[4] = NCI Yeast Anticancer Drug Screen. Data for the rad50EPP+ strain (AID 151);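 note: 0% = growth of vehicle-treated control cultures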; details: S. cerevisiae rad50 mutant strain, hits give high values
Outline: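 Read-out is yeast growth inhibition relative to vehicle; cells used were the rad50EPP+ strain.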

[5] = NCI Yeast Anticancer Drug Screen. Data for the mgt1 strain (AID 153); details: S. cerevisiae mgt1 mutant growth inhibition, hits give high values
Outline: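 Measured: inhibition of mgt1 yeast growth by compound, normalized to vehicle-treated cultures.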

[6] = NCI Yeast Anticancer Drug Screen. Data for the rad50 strain (AID 155);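 note: 0% = growth of vehicle-only cultures of the same strain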; details: S. cerevisiae rad50 strain growth inhibition, hits give high values
Outline: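 Relative growth inhibition (compound vs vehicle) was measured in yeast with a defined repair-gene alteration.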

[7] = NCI Yeast Anticancer Drug Screen. Data for the mec2-1 strain (AID 157); details: S. cerevisiae mec2-1 strain, hits give high values
Outline: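 Using mec2-1 yeast: add compound, measure growth, express inhibition versus vehicle-treated cultures.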

[8] = NCI Yeast Anticancer Drug Screen. Data for the rad14 strain (AID 159);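 note: 0% = growth of vehicle-treated control cultures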; details: S. cerevisiae rad14 strain growth inhibition, hits give high values
Outline: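 Screen for anticancer potential: a yeast strain altered in DNA damage repair is grown with compound, and reduced growth is quantified against vehicle controls.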

[9] = NCI Yeast Anticancer Drug Screen. Data for the sgs1 mgt1 strain (AID 161);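 note: 0% = growth of cultures given vehicle only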; details: S. cerevisiae sgs1 mgt1 strain, hits give high values
Outline: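 Yeast cells carrying a defined DNA-repair defect were exposed to test compounds. Growth inhibition was measured relative to vehicle-treated controls.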

[10] = NCI Yeast Anticancer Drug Screen. Data for the CLN2oe strain (AID 163);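 note: 0% = growth of vehicle-only control cultures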; details: S. cerevisiae CLN2oe strain, hits give high values
Outline: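 Whole-cell yeast growth assay. A strain engineered for altered cell-cycle control received compound, and inhibition relative to vehicle-treated cultures was recorded.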

[11] = NCI Yeast Anticancer Drug Screen. Data for the cln2 rad14 strain (AID 165);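 note: 0% = growth equal to vehicle treated cultures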; details: S. cerevisiae cln2 rad14 strain, hits give high values
Outline: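 Yeast strain cln2 rad14, bearing defects in cell cycle control and DNA repair, serves as the test system; values reflect growth inhibition compared with vehicle.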

[12] = NCI Yeast Anticancer Drug Screen. Data for the bub3 strain (AID 167); details: S. cerevisiae bub3 mutant strain, hits give high values
Outline: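 Screening used yeast with an engineered genetic alteration affecting cell cycle control. Compound-exposed cultures were compared with vehicle cultures, and reduced growth was taken as inhibition.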

[13] = NCI Yeast Anticancer Drug Screen. Data for the wt2 strain (AID 169);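 note: 0% = growth of vehicle-treated yeast cultures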; details: S. cerevisiae wt2 strain growth inhibition, hits give high values
Outline: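 Treated yeast vs. vehicle-treated yeast: growth inhibition determined.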

[14] = NCI Yeast Anticancer Drug Screen. Data for the mlh1 strain (AID 171);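 note: 0% = growth of vehicle-treated control cultures of the same strain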; details: S. cerevisiae mlh1 strain growth inhibition, hits give high values
Outline: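 A yeast strain with a defined genetic lesion serves as the test organism. Cultures receive compound or vehicle, and growth is measured.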

[15] = NCI Yeast Anticancer Drug Screen. Data for the sgs1 strain (AID 173);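 note: 0% = growth of vehicle-only control cultures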; details: S. cerevisiae sgs1 mutant, hits give high values
Outline: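 A genetically defined yeast mutant is incubated with the test compound, and its growth is compared to that of the same strain given vehicle.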

[16] = at 5.0 µM (retest, dose inferred, filed as 0.5)
[17] = at 50.0 µM (retest, dose inferred, filed as 5.0)

Measured: growth inhibition

CC[C@@]1(O)C(=O)OCc2c1cc1n(c2=O)Cc2cc3c(NC(=O)CN)cccc3nc2-1
inactive: [1]; [16] -12% | [1]; [17] -9% | [1]; at 50.0 µM -0.55% | [2]; at 1.2 µM -18% | [2]; at 3.7 µM -6% | [2]; at 11.0 µM -19% | [2]; at 33.0 µM -8% | [2]; at 100.0 µM -10%

CSC(=Nc1ccccc1)N(c1ccccc1)c1nc(=[N+](C)C)ss1
active: [3]; at 33.0 µM 93% | [3]; at 100.0 µM 98% | [4]; at 33.0 µM 87% | [4]; at 100.0 µM 97% | [5]; at 11.0 µM 84% | [5]; at 33.0 µM 98% | [5]; at 100.0 µM 99% | [6]; at 11.0 µM 93% | [6]; at 33.0 µM 98% | [6]; [17] 99% | [6]; at 50.0 µM 98.4% | [6]; at 100.0 µM 99% | [7]; at 11.0 µM 80% | [7]; at 33.0 µM 97% | [7]; [17] 99% | [7]; at 50.0 µM 99.3% | [7]; at 100.0 µM 99% | [8]; at 11.0 µM 92% | [8]; at 33.0 µM 99% | [8]; at 100.0 µM 99% | [9]; [17] 99% | [9]; at 50.0 µM 98.6% | [10]; at 33.0 µM 80% | [10]; at 100.0 µM 98% | [11]; [17] 98% | [11]; at 50.0 µM 93.4% | [12]; at 11.0 µM 85% | [12]; at 33.0 µM 93% | [12]; [17] 98% | [12]; at 50.0 µM 98.5% | [12]; at 100.0 µM 99% | [13]; at 11.0 µM 87% | [13]; at 33.0 µM 97% | [13]; at 100.0 µM 99% | [14]; at 11.0 µM 88% | [14]; at 33.0 µM 99% | [14]; at 100.0 µM 99% | [15]; at 11.0 µM 91% | [15]; at 33.0 µM 98% | [15]; at 100.0 µM 99% | [1]; [17] 98% | [1]; at 50.0 µM 98.6% | [2]; at 11.0 µM 93% | [2]; at 33.0 µM 98% | [2]; at 100.0 µM 98%
inactive: [3]; at 1.2 µM -2% | [3]; at 3.7 µM 7% | [3]; at 11.0 µM 54% | [4]; at 1.2 µM -1% | [4]; at 3.7 µM -5% | [4]; at 11.0 µM 23% | [5]; at 1.2 µM 2% | [5]; at 3.7 µM 7% | [6]; at 1.2 µM 3% | [6]; at 3.7 µM 13% | [6]; [16] 56% | [7]; at 1.2 µM 2% | [7]; at 3.7 µM 9% | [7]; [16] 26% | [8]; at 1.2 µM -5% | [8]; at 3.7 µM 7% | [9]; [16] 58% | [10]; at 1.2 µM -12% | [10]; at 3.7 µM -11% | [10]; at 11.0 µM 14% | [11]; [16] -1% | [12]; at 1.2 µM 1% | [12]; at 3.7 µM 22% | [12]; [16] 37% | [13]; at 1.2 µM 0% | [13]; at 3.7 µM 17% | [14]; at 1.2 µM -1% | [14]; at 3.7 µM 10% | [15]; at 1.2 µM 3% | [15]; at 3.7 µM 24% | [1]; [16] 44% | [2]; at 1.2 µM 4% | [2]; at 3.7 µM 34%

C[C@]12CC[C@H](O)CC1=CC[C@@H]1[C@@H]2CC[C@]2(C)C(=O)CC[C@@H]12
inactive: [3]; at 1.2 µM -44% | [3]; at 3.7 µM -65% | [3]; at 11.0 µM -70% | [3]; at 33.0 µM 50% | [4]; at 1.2 µM -64% | [4]; at 3.7 µM 4% | [4]; at 11.0 µM 0% | [4]; at 33.0 µM 36% | [4]; at 100.0 µM 65% | [5]; at 1.2 µM -65% | [5]; at 3.7 µM -68% | [5]; at 11.0 µM -62% | [5]; at 33.0 µM 52% | [6]; at 1.2 µM -73% | [6]; at 3.7 µM -41% | [6]; [16] 58% | [6]; at 11.0 µM -57% | [7]; at 1.2 µM -94% | [7]; at 3.7 µM -71% | [7]; [16] 56% | [7]; at 11.0 µM -66% | [8]; at 1.2 µM -57% | [8]; at 3.7 µM -52% | [8]; at 11.0 µM -39% | [9]; [16] -7% | [10]; at 1.2 µM -16% | [10]; at 3.7 µM 2% | [10]; at 11.0 µM 8% | [10]; at 33.0 µM 54% | [11]; [16] 64% | [12]; at 1.2 µM -23% | [12]; at 3.7 µM -36% | [12]; [16] 20% | [12]; at 11.0 µM -17% | [13]; at 1.2 µM -52% | [13]; at 3.7 µM -42% | [13]; at 11.0 µM -37% | [13]; at 33.0 µM 59% | [14]; at 1.2 µM -51% | [14]; at 3.7 µM -81% | [14]; at 11.0 µM -49% | [14]; at 33.0 µM 37% | [15]; at 1.2 µM -75% | [15]; at 3.7 µM -56% | [15]; at 11.0 µM -65% | [1]; [16] 37% | [2]; at 1.2 µM -29% | [2]; at 3.7 µM -24% | [2]; at 11.0 µM -7%
active: [3]; at 100.0 µM 87% | [5]; at 100.0 µM 96% | [6]; at 33.0 µM 78% | [6]; [17] 98% | [6]; at 50.0 µM 88.5% | [6]; at 100.0 µM 91% | [7]; at 33.0 µM 79% | [7]; [17] 98% | [7]; at 50.0 µM 87.8% | [7]; at 100.0 µM 90% | [8]; at 33.0 µM 77% | [8]; at 100.0 µM 96% | [9]; [17] 80% | [9]; at 50.0 µM 88.1% | [10]; at 100.0 µM 94% | [11]; [17] 75% | [11]; at 50.0 µM 88.5% | [12]; at 33.0 µM 72% | [12]; [17] 78% | [12]; at 50.0 µM 86.2% | [12]; at 100.0 µM 92% | [13]; at 100.0 µM 92% | [14]; at 100.0 µM 97% | [15]; at 33.0 µM 77% | [15]; at 100.0 µM 97% | [1]; [17] 99% | [1]; at 50.0 µM 87.7% | [2]; at 33.0 µM 78% | [2]; at 100.0 µM 95%
